# The supplement of paper PMC6555819
# Legend:
# Test in all cases: PBM binding z-score (relative to random genomic background probes); higher = stronger binding; sequences stand for … in GC…GCGATTGACAGCGTAGAATGAAGG
# [1] = test system: FXR:RXRa (NR concentration 270 nM, RXRa partner concentration 90 nM)
# Procedure, shortened: (§1)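 Scanned fluorescence from custom Agilent 4×180K protein-binding microarrays was regression-normalized. Binding z-scores use random background probes as reference. Ligand-free nuclear receptor dimers were incubated on the arrays for 1 h and detected with antibodies against each partner (one per run).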
# [2] = test system: LXRa:RXRa (NR concentration 270 nM, RXRa partner concentration 90 nM)
# Procedure, shortened: as §1
# [3] = test system: LXRa homodimer (NR concentration 270 nM)
# Procedure, shortened: as §1
# [4] = test system: LXRb:RXRa (NR concentration 270 nM, RXRa partner concentration 90 nM)
# Procedure, shortened: as §1
# [5] = test system: LXRb homodimer (NR concentration 270 nM)
# Procedure, shortened: as §1
# [6] = test system: PPARa:RXRa (NR concentration 270 nM, RXRa partner concentration 90 nM)
# Procedure, shortened: as §1
# [7] = test system: PPARg:RXRa (NR concentration 180 nM, RXRa partner concentration 90 nM)
# Procedure, shortened: as §1
# [8] = test system: PPARg:RXRa 270nM:90nM, anti-RXR (NR concentration 270 nM, RXRa partner concentration 90 nM)
# Procedure, shortened: as §1
# [9] = test system: PPARg:RXRa 30nM:10nM, anti-RXR (NR concentration 30 nM, RXRa partner concentration 10 nM)
# Procedure, shortened: as §1
# [10] = test system: PPARg:RXRa 90nM:30nM, anti-RXR (NR concentration 90 nM, RXRa partner concentration 30 nM)
# Procedure, shortened: as §1
# [11] = test system: PPARg:RXRa DBDmut IVT, anti-RXR (DBD mutation: RXRa K156A/R161A, NR concentration 270 nM, RXRa partner concentration 90 nM)
# Procedure, shortened: as §1
# [12] = test system: PPARg:RXRa IVT, anti-PPARg (NR concentration 270 nM, RXRa partner concentration 90 nM)
# Procedure, shortened: as §1
# [13] = test system: PPARg DBDmut:RXRa IVT, anti-PPARg (DBD mutation: PPARg1 K132A/R137A, NR concentration 270 nM, RXRa partner concentration 90 nM)
# Procedure, shortened: as §1
# [14] = test system: PPARg DBDmut IVT, anti-PPARg (DBD mutation: PPARg1 K132A/R137A, NR concentration 270 nM)
# Procedure, shortened: as §1
# [15] = test system: PPARg homodimer (NR concentration 180 nM)
# Procedure, shortened: as §1
# [16] = test system: PXR:RXRa (NR concentration 270 nM, RXRa partner concentration 90 nM)
# Procedure, shortened: as §1
# [17] = test system: PXR homodimer (NR concentration 270 nM)
# Procedure, shortened: as §1
# [18] = test system: RARa:RXR (NR concentration 270 nM, RXRa partner concentration 90 nM)
# Procedure, shortened: as §1
# [19] = test system: RARa homodimer (NR concentration 270 nM)
# Procedure, shortened: as §1
# [20] = test system: RARb:RXRa (NR concentration 270 nM, RXRa partner concentration 90 nM)
# Procedure, shortened: as §1
Sequence,PBM binding z-score [1],PBM binding z-score [2],PBM binding z-score [3],PBM binding z-score [4],PBM binding z-score [5],PBM binding z-score [6],PBM binding z-score [7],PBM binding z-score [8],PBM binding z-score [9],PBM binding z-score [10],PBM binding z-score [11],PBM binding z-score [12],PBM binding z-score [13],PBM binding z-score [14],PBM binding z-score [15],PBM binding z-score [16],PBM binding z-score [17],PBM binding z-score [18],PBM binding z-score [19],PBM binding z-score [20]
GGAACGAGGGCAATGTTGATAGCATCTGTCGACG,0.66,0.337,-0.33,0.395,-0.557,1.66,1.4,1.49,0.128,0.931,3.67,2.77,0.286,-0.167,0.467,0.63,0.108,0.572,-0.191,2.13
TCGGGTAGGTTAGTCGGGGCATTCAGCCAACATA,0.578,0.368,0.422,1.38,0.98,1.01,-0.189,0.977,1.92,1.22,1.77,1.67,0.234,0.0537,0.765,0.737,0.967,0.254,0.816,1.21
AGAACAAGGGCACGCTGAGTTGATAGCAGAGTAG,0.401,0.296,-0.369,-0.0707,-0.878,1.38,1.28,0.671,0.364,0.255,3.07,2.72,0.166,0.443,0.00636,0.845,0.17,0.366,-0.312,2.51
CCGGCTGGGGCATAAGGTTACCATAAGCCAGCCC,-0.0908,1.73,-0.45,0.426,-1.54,1.11,0.631,1.5,-0.332,0.706,-0.781,0.196,-2.71,-2.08,1.02,0.131,-0.484,1.23,-0.82,1.62
TGAATGAGATTAAAGATCAGGGAACGTGGCGTCG,-0.229,-0.065,-0.329,-0.322,-0.389,0.409,1.02,2.19,1.3,1.91,-0.695,-0.415,-1.12,-0.126,-0.076,-0.42,-0.498,-0.467,0.0825,-0.19
AGAATGAGATTATACGTAGATCAGGGAAGAAAGT,-0.225,-0.715,-0.134,-0.538,-0.345,-0.566,1.09,-0.183,0.419,-0.327,-0.76,-0.334,0.931,0.37,-0.24,-0.502,0.417,-0.447,0.366,-0.409
AGAATGAGGTTATACGTAGATCAGCGAAGAAAGT,1.93,1.66,-0.0526,1.22,-0.284,3.27,1.91,1.88,0.445,1.21,3.8,2.33,0.885,1.06,1.02,0.953,0.44,1.55,-0.289,1.23
TCTTGTAGATCAATAGAGGTTAACAAAGTGCGCT,0.932,4.21,0.47,2.29,0.171,2.18,0.373,1.66,2.57,2,1.65,1.38,0.608,1.56,0.466,3.82,0.45,2,0.875,1.02
CCGAGTTGGTTATGGGGCATTCAGGCAACGGTGA,0.0617,0.0147,-0.147,0.0515,-0.451,0.287,0.0793,0.583,-0.717,0.0357,0.136,0.993,-0.435,-0.836,0.998,0.00372,0.402,0.155,0.692,0.288
CGAACTAGATCAAGGACAGTGAATCTCCGCACGC,-0.0387,-0.559,-0.0881,-0.756,-0.00382,-0.388,0.599,-0.0723,-0.423,-0.36,1.97,0.649,-0.11,-0.153,0.0368,-0.495,-0.0304,-0.24,0.262,0.0814
TGGCCTAGGTCATTCAGGGGCCAGTATAGAAAGC,4.69,3.39,0.183,2.3,0.0581,3.59,2.15,2.33,0.133,1.5,1.06,2.22,-0.515,-0.779,1.82,2.48,-0.213,3.77,0.313,3.94
CAGACTGGGGCAGAAAGGTTACCATACCATCCGG,1.11,1.5,-0.0304,1.4,0.122,2.53,2.23,3.3,1.29,2.79,2.77,3.01,-0.514,-0.142,2.11,1.39,-0.052,2.24,0.536,2.04
TCTAGTAGTTGATTAGGGCAACCGAAACAGCGGA,0.323,0.0277,-0.246,0.0544,-0.448,0.658,0.17,1.41,2.74,2.06,1.59,1.34,-0.69,0.23,-0.0887,0.0313,-0.395,0.285,-0.475,0.581
TCTTGTATATCAAGCAGGTTAAGAAAGCCTGAGT,0.234,0.335,0.0276,0.678,0.189,0.992,-0.217,1.47,2.86,1.86,1.41,0.503,0.561,1.48,0.514,0.624,0.331,0.805,0.189,0.615
